From the OligoGym collection
Note: reference of the scale not given here.

Each sequence was assayed against TMEM156 (assay: pooled miR-30 sensor sort-seq; sequence = guide strand). Settings: shRNA.
In the case of TTTGTCTCTATGACTCTGCCAC, the sensor-assay potency score (higher = more potent) is reported as -0.207. TTCCTGAGAAATAAAATCCATG gave a sensor-assay potency score (higher = more potent) of -1.19. For TTGTTGATCTTCCAGTGTGGTT, the sensor-assay potency score (higher = more potent) was -1.08.

Each sequence was assayed against TMEM158 in the same assay as above. Settings: shRNA.
Work on ATGACCAGGGTCATGAAGCAGG yielded a sensor-assay potency score (higher = more potent) of -1.09. TTAAACATCTGCTTTTCGGAAC was tested, and the sensor-assay potency score (higher = more potent) was -0.542. In the case of TGATGTTGCACGGCGCCGCCGC, the sensor-assay potency score (higher = more potent) is reported as -0.887. In the case of TTTTCTGCCATGAATCTAGGGC, the sensor-assay potency score (higher = more potent) is reported as -0.129. Work on TAACGATAACTACAGCACGAAG yielded a sensor-assay potency score (higher = more potent) of -1.77. TACGGTTCAGCCGCCAGCCCGG showed a sensor-assay potency score (higher = more potent) of -1.31. TATAAAACAAATACACAGGATT showed a sensor-assay potency score (higher = more potent) of -0.653. In the case of TAGCAATTTAATCTTTTTGTTT, the sensor-assay potency score (higher = more potent) is reported as -1.1. AAGAGCAGTAGGTCGCACTGGA showed a sensor-assay potency score (higher = more potent) of 0.351. TCCAGGCTGAAGTCTAGGCAGC showed a sensor-assay potency score (higher = more potent) of -1.79. Work on TAGGTCGCACTGGAAGCCCCGC yielded a sensor-assay potency score (higher = more potent) of -0.714. TCGCACTGGAAGCCCCGCGGGC gave a sensor-assay potency score (higher = more potent) of -1.57.
